# From the supplement of paper PMC4466140
# Tests used:
# Test in all cases: SPOT peptide array binding signal intensity (averaged, normalized) (arbitrary units (background-subtracted, floor 0; scale differs between SH3 domains)); higher = stronger binding of the SH3 domain to the peptide
# [1] = molecular target: AgAbp1
# Procedure, shortened: (§1)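 Spot intensities were captured after detection with anti-GST antibody, an HRP-linked anti-mouse secondary and luminol, and quantified with Genespotter. The probes were GST-fused SH3 domains from four yeast species, produced in E. coli BL21(DE3), purified on glutathione Sepharose and incubated at 10 μg/ml overnight at 4°C on cellulose-bound synthetic 15-mer peptides with cysteines replaced by serines. Binding signal is the normalized, background-subtracted spot intensity averaged over replicates, and its arbitrary units differ between domains.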
# [2] = molecular target: AgBbc1
# Procedure, shortened: as §1
# [3] = molecular target: AgBem1-D1
# Procedure, shortened: as §1
# [4] = molecular target: AgBzz1-D1
# Procedure, shortened: as §1
# [5] = molecular target: AgBzz1-D2
# Procedure, shortened: as §1
# [6] = molecular target: AgCyk3
# Procedure, shortened: as §1
# [7] = molecular target: AgFus1
# Procedure, shortened: as §1
# [8] = molecular target: AgHof1
# Procedure, shortened: as §1
# [9] = molecular target: AgHse1
# Procedure, shortened: as §1
# [10] = molecular target: AgLsb1
# Procedure, shortened: as §1
# [11] = molecular target: AgLsb4
# Procedure, shortened: as §1
# [12] = molecular target: AgMyo5
# Procedure, shortened: as §1
# [13] = molecular target: AgNbp2
# Procedure, shortened: as §1
# [14] = molecular target: AgRvs167
# Procedure, shortened: as §1
# [15] = molecular target: AgSho1
# Procedure, shortened: as §1
# [16] = molecular target: AgSla1-D1-D2
# Procedure, shortened: as §1
# [17] = molecular target: AgSla1-D3
# Procedure, shortened: as §1
# [18] = molecular target: CaAbp1-D1
# Procedure, shortened: as §1
# [19] = molecular target: CaAbp1-D2
# Procedure, shortened: as §1
# [20] = molecular target: CaBbc1
# Procedure, shortened: as §1
# [21] = molecular target: CaBem1-D1
# Procedure, shortened: as §1
# [22] = molecular target: CaBzz1-D1
# Procedure, shortened: as §1
# [23] = molecular target: CaBzz1-D2
# Procedure, shortened: as §1
# [24] = molecular target: CaCyk3
# Procedure, shortened: as §1
# [25] = molecular target: CaFus1
# Procedure, shortened: as §1
# [26] = molecular target: CaHof1
# Procedure, shortened: as §1
# [27] = molecular target: CaHse1
# Procedure, shortened: as §1
# [28] = molecular target: CaLsb1
# Procedure, shortened: as §1
# [29] = molecular target: CaLsb4
# Procedure, shortened: as §1
# [30] = molecular target: CaMyo5
# Procedure, shortened: as §1
# [31] = molecular target: CaNbp2
# Procedure, shortened: as §1
# [32] = molecular target: CaRvs167
# Procedure, shortened: as §1
# [33] = molecular target: CaRvs167-3
# Procedure, shortened: as §1
# [34] = molecular target: CaSho1
# Procedure, shortened: as §1
# [35] = molecular target: CaSla1-D1-D2
# Procedure, shortened: as §1
# [36] = molecular target: CaSla1-D3
# Procedure, shortened: as §1
# [37] = molecular target: ScAbp1
# Procedure, shortened: as §1
# [38] = molecular target: ScBbc1
# Procedure, shortened: as §1
# [39] = molecular target: ScBem1-D1
# Procedure, shortened: as §1
# [40] = molecular target: ScBzz1-D1
# Procedure, shortened: as §1
# [41] = molecular target: ScBzz1-D2
# Procedure, shortened: as §1
# [42] = molecular target: ScCyk3
# Procedure, shortened: as §1
# [43] = molecular target: ScFus1
# Procedure, shortened: as §1
# [44] = molecular target: ScHof1
# Procedure, shortened: as §1
# [45] = molecular target: ScHse1
# Procedure, shortened: as §1
# [46] = molecular target: ScLsb1
# Procedure, shortened: as §1
# [47] = molecular target: ScLsb2
# Procedure, shortened: as §1
# [48] = molecular target: ScLsb3
# Procedure, shortened: as §1
# [49] = molecular target: ScLsb4
# Procedure, shortened: as §1
# [50] = molecular target: ScMyo3
# Procedure, shortened: as §1
# [51] = molecular target: ScMyo5
# Procedure, shortened: as §1
# [52] = molecular target: ScNbp2
# Procedure, shortened: as §1
# [53] = molecular target: ScPex13
# Procedure, shortened: as §1
# [54] = molecular target: ScRvs167
# Procedure, shortened: as §1
# [55] = molecular target: ScSho1
# Procedure, shortened: as §1
# [56] = molecular target: ScSla1-D1-D2
# Procedure, shortened: as §1
# [57] = molecular target: ScSla1-D3
# Procedure, shortened: as §1
# [58] = molecular target: SpAbp1-D1
# Procedure, shortened: as §1
# [59] = molecular target: SpBbc1
# Procedure, shortened: as §1
# [60] = molecular target: SpBzz1-D1
# Procedure, shortened: as §1
# [61] = molecular target: SpBzz1-D2
# Procedure, shortened: as §1
# [62] = molecular target: SpCyk3
# Procedure, shortened: as §1
# [63] = molecular target: SpHof1
# Procedure, shortened: as §1
# [64] = molecular target: SpHof1-2
# Procedure, shortened: as §1
# [65] = molecular target: SpHof1-3
# Procedure, shortened: as §1
# [66] = molecular target: SpHse1
# Procedure, shortened: as §1
# [67] = molecular target: SpLsb1
# Procedure, shortened: as §1
# [68] = molecular target: SpLsb4
# Procedure, shortened: as §1
# [69] = molecular target: SpMyo1
# Procedure, shortened: as §1
# [70] = molecular target: SpNbp2
# Procedure, shortened: as §1
# [71] = molecular target: SpPex13
# Procedure, shortened: as §1
# [72] = molecular target: SpRvs167
# Procedure, shortened: as §1
# [73] = molecular target: SpSla1-D1-D2
# Procedure, shortened: as §1
# [74] = molecular target: SpSla1-D3
# Procedure, shortened: as §1
binder,measurement,setting,value
DGNEEKPLLPTRPNK,SPOT peptide array binding signal intensity,[1],≤ 0
same,SPOT peptide array binding signal intensity,[2],977
same,SPOT peptide array binding signal intensity,[3],≤ 0
same,SPOT peptide array binding signal intensity,[4],9.5
same,SPOT peptide array binding signal intensity,[5],17.5
same,SPOT peptide array binding signal intensity,[6],≤ 0
same,SPOT peptide array binding signal intensity,[7],≤ 0
same,SPOT peptide array binding signal intensity,[8],23.8
same,SPOT peptide array binding signal intensity,[9],≤ 0
same,SPOT peptide array binding signal intensity,[10],47.2
same,SPOT peptide array binding signal intensity,[11],1730
same,SPOT peptide array binding signal intensity,[12],0.25
same,SPOT peptide array binding signal intensity,[13],≤ 0
same,SPOT peptide array binding signal intensity,[14],43.8
same,SPOT peptide array binding signal intensity,[15],≤ 0
same,SPOT peptide array binding signal intensity,[16],≤ 0
same,SPOT peptide array binding signal intensity,[17],≤ 0
same,SPOT peptide array binding signal intensity,[18],≤ 0
same,SPOT peptide array binding signal intensity,[19],≤ 0
same,SPOT peptide array binding signal intensity,[20],844
same,SPOT peptide array binding signal intensity,[21],≤ 0
same,SPOT peptide array binding signal intensity,[22],18
same,SPOT peptide array binding signal intensity,[23],1.75
same,SPOT peptide array binding signal intensity,[24],7
same,SPOT peptide array binding signal intensity,[25],≤ 0
same,SPOT peptide array binding signal intensity,[26],0.5
same,SPOT peptide array binding signal intensity,[27],6.38
same,SPOT peptide array binding signal intensity,[28],≤ 0
same,SPOT peptide array binding signal intensity,[29],3160
same,SPOT peptide array binding signal intensity,[30],≤ 0
NQARKPFLLPATELS,SPOT peptide array binding signal intensity,[1],≤ 0
same,SPOT peptide array binding signal intensity,[2],≤ 0
same,SPOT peptide array binding signal intensity,[3],23.5
same,SPOT peptide array binding signal intensity,[4],19
same,SPOT peptide array binding signal intensity,[5],16.5
same,SPOT peptide array binding signal intensity,[6],≤ 0
same,SPOT peptide array binding signal intensity,[7],≤ 0
same,SPOT peptide array binding signal intensity,[8],11.8
same,SPOT peptide array binding signal intensity,[9],454
same,SPOT peptide array binding signal intensity,[10],295
same,SPOT peptide array binding signal intensity,[11],≤ 0
same,SPOT peptide array binding signal intensity,[12],2
same,SPOT peptide array binding signal intensity,[13],5
same,SPOT peptide array binding signal intensity,[14],≤ 0
same,SPOT peptide array binding signal intensity,[15],≤ 0
same,SPOT peptide array binding signal intensity,[16],3
same,SPOT peptide array binding signal intensity,[17],0.5
same,SPOT peptide array binding signal intensity,[18],225
same,SPOT peptide array binding signal intensity,[19],17
same,SPOT peptide array binding signal intensity,[20],≤ 0
same,SPOT peptide array binding signal intensity,[21],≤ 0
same,SPOT peptide array binding signal intensity,[22],≤ 0
same,SPOT peptide array binding signal intensity,[23],≤ 0
same,SPOT peptide array binding signal intensity,[24],1
same,SPOT peptide array binding signal intensity,[25],228
same,SPOT peptide array binding signal intensity,[26],≤ 0
same,SPOT peptide array binding signal intensity,[27],4.75
same,SPOT peptide array binding signal intensity,[28],0.5
same,SPOT peptide array binding signal intensity,[29],≤ 0
same,SPOT peptide array binding signal intensity,[30],3.75
same,SPOT peptide array binding signal intensity,[31],100
same,SPOT peptide array binding signal intensity,[32],0.333
same,SPOT peptide array binding signal intensity,[33],4.5
same,SPOT peptide array binding signal intensity,[34],28.5
same,SPOT peptide array binding signal intensity,[35],≤ 0
same,SPOT peptide array binding signal intensity,[36],≤ 0
same,SPOT peptide array binding signal intensity,[37],59.5
same,SPOT peptide array binding signal intensity,[38],3.75
same,SPOT peptide array binding signal intensity,[39],3.5
same,SPOT peptide array binding signal intensity,[40],13
same,SPOT peptide array binding signal intensity,[41],6.5
same,SPOT peptide array binding signal intensity,[42],8
same,SPOT peptide array binding signal intensity,[43],15
same,SPOT peptide array binding signal intensity,[44],0.5
same,SPOT peptide array binding signal intensity,[45],1630
same,SPOT peptide array binding signal intensity,[46],23.5
same,SPOT peptide array binding signal intensity,[47],≤ 0
same,SPOT peptide array binding signal intensity,[48],≤ 0
same,SPOT peptide array binding signal intensity,[49],≤ 0
same,SPOT peptide array binding signal intensity,[50],≤ 0
same,SPOT peptide array binding signal intensity,[51],≤ 0
same,SPOT peptide array binding signal intensity,[52],≤ 0
same,SPOT peptide array binding signal intensity,[53],≤ 0
same,SPOT peptide array binding signal intensity,[54],4.67
same,SPOT peptide array binding signal intensity,[55],105
same,SPOT peptide array binding signal intensity,[56],≤ 0
same,SPOT peptide array binding signal intensity,[57],8
same,SPOT peptide array binding signal intensity,[58],34
same,SPOT peptide array binding signal intensity,[59],≤ 0
same,SPOT peptide array binding signal intensity,[60],≤ 0
same,SPOT peptide array binding signal intensity,[61],≤ 0
same,SPOT peptide array binding signal intensity,[62],1
same,SPOT peptide array binding signal intensity,[63],24.5
same,SPOT peptide array binding signal intensity,[64],0.5
same,SPOT peptide array binding signal intensity,[65],870
same,SPOT peptide array binding signal intensity,[66],770
same,SPOT peptide array binding signal intensity,[67],11
same,SPOT peptide array binding signal intensity,[68],≤ 0
same,SPOT peptide array binding signal intensity,[69],≤ 0
same,SPOT peptide array binding signal intensity,[70],7
same,SPOT peptide array binding signal intensity,[71],≤ 0
same,SPOT peptide array binding signal intensity,[72],≤ 0
same,SPOT peptide array binding signal intensity,[73],≤ 0
same,SPOT peptide array binding signal intensity,[74],≤ 0
